Sampled rows, rich in hits. Any-hit rate of the full collection: about 4.1%.
hgDAF-12 ag: H. glycines DAF-12 receptor agonists, primary screen, cell-based, luminescence, HEK293, GAL4 fusion, UAS-luciferase | AID 687014, 2013 | activation, % at 6.8 µM | HEK293 GAL4-hgDAF12 UAS-luciferase reporter, agonist luminescence; normalized to butyrate control | 370,000 tested, 1.8% active;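 active = activation above a cutoff set at the mean of all screened compounds plus 3 SD, cut at about 10% in these data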;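 also: 0% = DMSO wells and 100% = sodium butyrate wells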
ssDAF12 agonist: S. stercoralis DAF-12 nuclear receptor activators, primary screen, cell-based, luminescence, HEK293, GRIP1 co-expression, lit1-tk-luc; Nuclear hormone receptor DAF-12 (Strongyloides stercoralis); HEK293 ssDAF-12/GRIP1 lit1-tk-luc reporter; % of 3 µM dafachronic acid response; activation, % at 6.8 µM; 370,000 tested, 1% active; AID 652126, 2013;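 active = activation above the mean over all tested compounds plus 3 SD, cut at about 0.9% in these data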;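 also: 0% = DMSO-only wells and 100% = 3 µM delta7-dafachronic acid wells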
hcDAF-12 act: H. contortus DAF-12 nuclear receptor activators, primary screen, cell-based, luminescence, HEK293, lit1-tk-luc reporter | 370,000 tested, 1.4% active | AID 652067, 2013 | activation, % at 6.8 µM | HEK293 hcDAF-12 lit1-tk-luc reporter; 0% DMSO, 100% Δ7-dafachronic acid;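 active = activation above the mean of all tested compounds plus 3 SD, cut at about 5.5% in these data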;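 also: 100% = response to 3 µM Δ7-dafachronic acid high control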
DAX1 inh-1: DAX1 (NR0B1) inhibitors, primary screen, cell-based, HEK293, Gal4-DAX1, luciferase luminescence | inhibition, % at 6.75 µM | Nuclear receptor subfamily 0 group B member 1 (Homo sapiens), P51843 | 340,000 tested, 0.99% active | HEK293 Gal4-DAX1 luciferase reporter;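 active = inhibition above the mean over all tested compounds plus 3 SD, cut at about 4.2% in these data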;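 also: 0% = DAX1-transfected cells with DMSO and 100% = empty-vector control cells with DMSO; inhibition shows as a rise in luminescence from relieved DAX1 repression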
Target sequence (P51843 207-470 limits assumed): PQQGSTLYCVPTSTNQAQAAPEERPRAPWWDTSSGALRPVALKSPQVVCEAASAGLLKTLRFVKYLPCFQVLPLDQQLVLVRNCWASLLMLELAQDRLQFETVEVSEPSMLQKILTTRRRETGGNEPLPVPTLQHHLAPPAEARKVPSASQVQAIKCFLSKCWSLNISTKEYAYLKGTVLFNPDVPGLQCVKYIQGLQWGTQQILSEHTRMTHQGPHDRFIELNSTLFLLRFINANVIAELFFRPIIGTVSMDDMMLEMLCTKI
DAX1 inh-2: DAX1 (NR0B1) inhibitors on StAR promoter, primary screen, cell-based, luminescence, SF-1 (NR5A1), full-length DAX-1; HEK293T StAR-luciferase reporter, SF-1/DAX-1 repression relief; 370,000 tested, 1.1% active; inhibition, % at 6.8 µM; AID 652010, 2013;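 active = inhibition above the mean over all tested compounds plus 3 SD, cut at about 3.6% in these data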;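 also: 0% = DAX-1 cells with DMSO and 100% = cells lacking DAX-1 with DMSO; higher inhibition means more luminescence from relief of DAX-1 repression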
* marks the source's active call; other numbers are inactive results; / = not tested or not shown; ! = repeats disagree.

SMILES	hgDAF-12 ag	ssDAF12 agonist	hcDAF-12 act	DAX1 inh-1	DAX1 inh-2
COC(=O)C1CN(CCc2ccccc2)CCS(=O)(=O)N1Cc1ccc(Cl)cc1 (stereo not given)	2	-1	-1	/	0
O=C(O)c1ccc(O)cc1O	-1	0	-1	1	0
COc1cc(C(=O)NC2CCN(C)CC2)ccc1Nc1ncc2c(n1)N(Cc1ccccc1)CCC(=O)N2C	1	-1	1	7.8*	1
COc1ccc(CC(=O)c2ccc(O)cc2O)cc1	7	0	1	5.8*	3
O=C(CCN1C(=O)/C(=C\c2cccc(Br)c2)SC1=S)NCCCN1CCOCC1	1	-1	6.0*	1	0
COc1cccc(C(=O)Nc2cccc(NC(=O)c3ccccc3Cl)c2)c1	-3	-1	-1	0	-1
Cc1ncsc1C(=O)Nc1nc2c(s1)CC(C)CC2 (stereo not given)	13*	0	3	1	3
Cc1nc2ccc(NC(=O)c3cc(F)cc(F)c3)cc2c(=O)[nH]1	-1	-1	1	/	0
Cc1ccc(-n2c(=O)c3ccc(C(=O)NCc4ccco4)cc3n(Cc3ccccc3C#N)c2=O)cc1	2	0	-1	0	0
O=C(CC(O)CCc1ccccc1)c1ccc(O)cc1 (stereo not given)	1	-1	2	8.4*	2
O=C(N/N=C/c1ccc([N+](=O)[O-])cc1)c1cc2ccccc2o1	3	-2	0	2	0
Cc1ccc(-c2nc3ccccc3c(=O)n2N)cc1	3	1	4	0	1
CC(C)n1nnnc1C1c2ccccc2C(=O)N1CCOc1ccccc1 (stereo not given)	13*	1	5	/	2
Cc1c(NC(=O)C(C)OC(=O)c2cc(-c3cccc4ccccc34)nc3ccccc23)c(=O)n(-c2ccccc2)n1C (stereo not given)	11*	0	-2	-1	0
Cc1ccc(C(=O)Nc2nccc(C)n2)cc1	7	-1	2	4.8*	0
COc1ccc(C(=O)Nc2nncs2)cc1S(=O)(=O)N1CC(c2ccccc2)CC1=O (stereo not given)	-4	-1	-2	8.0*	0
CSc1nnc2c3ccccc3c3ccccc3c2n1	-1	1.2*	3	1	0
Cn1c(Cc2c[nH]c3ccccc23)n[nH]c1=S	1	1.0*	4	1	1
CC(=O)NCCC1CCN(C(=O)C2CCC(=O)N(C3CCCC3)C2)CC1 (stereo not given)	-2	1.6*	0	0	0
C[C@H](Cc1ccccc1)Nc1ncnc2c1ncn2[C@@H]1O[C@H](CO)[C@@H](O)[C@H]1O	1	-1	-3	0	3.8*
CN(C(=O)c1cccc(NC(=O)Cc2ccc(NC(=O)C3CCCN(C(=O)c4ccccc4)C3)cc2)c1)C1CC1 (stereo not given)	-4	0	-2	/	0
NC(=O)c1ccccc1NC(=O)/C=C/c1ccccc1	11*	0	2	0	3
O=C(Nc1ccc(F)cc1)OCCCN1C(=O)CCC12CCCCC2	3	-1	-1	/	1
CCN(C(=O)COc1cc(=O)n(CC)c2ccccc12)c1cccc(Cl)c1	-1	-1	-2	1	-1
Cn1c(CNC(=O)c2ccc(F)cc2)cc2ccccc21	1	1.0*	1	4.3*	-1
SMILES	hgDAF-12 ag	ssDAF12 agonist	hcDAF-12 act	DAX1 inh-1	DAX1 inh-2
O=C(O)Cn1c2ccccc2c2nc3ccccc3nc21	/	/	/	4.9*	/
C/C(=C\C(=O)c1ccccc1)NNc1nc2ccccc2s1	-4	-1	3	0	0
Cc1ccc2c(c1)C1CS(=O)(=O)N(Cc3ccccc3)CN1C2 (stereo not given)	4	-1	-2	/	1
Cc1ccc(NCCCn2cnc(C(=O)Nc3ccc(C)c(C)c3)n2)cc1C	-1	-1	-1	-1	0
CCCCOc1ccc(-n2nc(C)cc2C)nn1	3	-1	2	4.7*	2
COC(=O)c1scc(C)c1N/N=C(\C)c1ccc(F)cc1F	0	0	5.8*	0	0
Cc1ccccc1Cn1c(=O)n(Cc2ccco2)c(=O)c2ccccc21	-1	-2	-1	4.5*	-1
COc1cc(C(=O)NC2CCCCN(Cc3cccc(Cl)c3)C2=O)cc(OC)c1OC (stereo not given)	1	-2	-4	/	-1
COc1cccc(C(=O)n2ccc3ccc(-c4ccc5ccn(Cc6ccccc6)c5c4)cc32)c1	0	-1	-2	/	0
CC(C)(C)C(=O)Nc1cc(S(=O)(=O)Nc2ccc(Cl)cc2)ccc1O	-3	-1	-2	4.3*	0
C=CCN(CC#Cc1ccccc1)Cc1ccc(OC)cc1OC	1	-1	-1	/	-2
N#CC1=C(N)Oc2c(O)cc3ccccc3c2C1c1ccsc1 (stereo not given)	0	6.0*	0	-2	0
Cn1c2ccccc2n2c(=O)c(Cl)c(-c3ccccc3)c(C#N)c12	1	0	1	0	0
COc1ccc(CCN2CCCC(CN(C)C(=O)c3cc(C)oc3C)C2)cc1 (stereo not given)	11*	1	4	1	2
COc1cc(/C=N/n2cnnc2)ccc1OS(=O)(=O)c1ccccc1[N+](=O)[O-]	2	-1	-1	1	-1
O=C(CSc1nnc(-c2ccco2)n1Cc1ccco1)c1ccc([N+](=O)[O-])cc1	-1	-1	-1	/	0
Cc1cccc(C)c1Nc1nnc(SC/C(O)=C(\C#N)c2nc3ccccc3[nH]2)s1	0	1	3	0	0
CCOC(=O)c1c(NC(=O)CN2CCN(c3ccc(Cl)cc3)CC2)sc(C)c1C	2	-1	0	0	-1
COCCN(C[C@@H]1[C@H](c2ccccc2)[C@H](CO)N1c1nc(C)c(C)s1)S(=O)(=O)c1ccccc1[N+](=O)[O-]	0	-1	2	/	1
Cc1cccc(NC(=O)c2onc3c2CCCC3)n1	13*	0	5	-4	4.1*
CCn1c(C)cc(/C=C2/SC(=S)N(CC(=O)O)C2=O)c1C	3	-1	-1	-1	1
CC/C(=N/Nc1cccc(Cl)c1)c1cnnc(SC)n1	-4	-1	2	4.6*	0
COCCNc1nc2cc(-c3ccc(F)cc3)sc2c(=O)n1C	12*	-1	-1	/	-1
